Test results reported in PubChem BioAssay AID2289 (National Center for Advancing Translational Sciences (NCATS), 2010).
Screen size: about 340,000 compounds; about 3,300 (0.97%) were called active. Another 9% or so got no clear call; they are omitted. Calls come from the whole dose curve; as a rule, active = well fitted inhibition curve with a large enough effect; inconclusive = small, poorly fitted or top-dose-only effect, or effect the other way; inactive = flat fitted curve, though single readings scatter. The list shows a part of the results.

Assay: qHTS Assay for Modulators of miRNAs and/or Inhibitors of miR-21; note: nearly all actives have a fitted effect of over 55% in size
Settings: HeLa miR-21-FLuc reporter, luciferase luminescence, 48 h; actives lower the signal
From the text: MLSCN Grant: 1 R21 NS059478-01 Assay Provider: Qihong Huang, The Wistar Institute NCGC Assay Overview: MicroRNAs (miRNAs) are endogenously encoded small (~20-25 nucleotides), nonprotein-coding RNAs that are involved in post-transcriptional repression of target messenger RNAs (mRNAs) (Le and Hannon, 2004). Estimated to be involved in the regulation of 30% of all protein-coding mRNAs (Filipowicz et al., 2008), miRNAs play a significant role in many biological processes including cellular differentiation and tissue development (Ghildiyal and Zamore, 2009).
NCGC Assay Protocol Summary: Reagents: HeLa cells stably expressing firefly luciferase (FLuc) under the control of a CMV promoter (upstream) and a miR-21 binding sequence directly downstream of the gene. These cells endogenously express miR-21. Control compounds used were compound C3 (provided by collaborator), N6-phenyladenosine (MP Biomedicals, 0215379625), and DMSO. Assay Summary: 6uL of HeLa miR-21-FLuc cells in assay buffer (DMEM, Invitrogen #21063-029; 10% FBS, HyClone #SH30071.03) were dispensed at 2000cells/well (3.3 x 10^5 cells/mL) into Greiner solid-white TC-treated 1536-well plates using a Multidrop Combi (Thermo Fisher Scientific). Plates were incubated for one hour at 37 degree Celsius, 95% humidity, 5% CO2. These assay plates were then treated with 23nL of compound or DMSO using a Kalypsys pin tool, which allows for delivery of a 24-point titration of each compound to the assay plate, with a final compound concentration ranging from approximately 40uM to 5pM. Assay plates were then incubated for 48 hours. After incubation, plates were allowed to come to RT for one hour prior to delivery of 3uL of 3X luciferase detection reagent. After a 15 minute incubation to allow for cell lysis, luciferase activity was measured using a ViewLux CCD imager (PerkinElmer), with an average exposure time of 2-12 seconds. Keywords: NIH Roadmap, MLPCN, MLSMR, qHTS, miR-21, microRNA, firefly luciferase, FLuc.
Potency is the fitted concentration of half-maximal effect.

Potency, active:
O=C(c1cnsn1)N1CCC(CO)(Cc2cccc(F)c2)CC1 14.7 µM
Cc1nc2cc(-c3ccc(Cl)cc3)nn2c(NCCN(C)C)c1C 5.85 µM
COc1ccccc1N1CCN(/N=C\c2ccccc2)CC1 10.4 µM
Fc1ccccc1-n1ncc2c1ncn1nc(-c3ccccc3Cl)nc21 0.736 µM
CCOC(=O)c1snc(C(=O)NC2CCCCC2)c1N 7.36 µM
CN(C)/C=N/c1sc2c(c1C#N)CCCCC2 5.21 µM
Cc1ccc(OCC(=O)Nc2ccon2)c([N+](=O)[O-])c1 6.56 µM
COc1ccc(NC(=O)c2ccco2)c([N+](=O)[O-])c1 7.36 µM
COc1ccc(-c2nc3c(Br)c(N)c(Br)cc3o2)cc1 2.07 µM
Cc1ccc(-n2ncc3c(SCc4ccccc4)ncnc32)cc1 3.29 µM
O=c1oc2ccccc2cc1-c1nc(-c2cccs2)no1 1.17 µM
Cc1ccc(/C=C(\C#N)C(=O)Nc2cccc(Cl)c2)o1 1.47 µM
COC(=O)c1ccc(N2CCC(C)CC2)c(N)c1 4.14 µM
CCC(=O)Nc1nnc(/C=C/c2ccc(OC)cc2)s1 11.7 µM
N#Cc1ccccc1CSc1nc2ccsc2c(=O)n1Cc1ccccn1 16.5 µM
CC(=O)Nc1ccccc1C(=O)C(=O)Nc1ccc(C)c(C)c1 5.21 µM
COc1ccccc1-c1ccc(NC2CCCC2)nn1 13.1 µM
Fc1ccc(CSc2ccc(-c3ccco3)nn2)cc1 8.26 µM
O=C(Nc1cccc2ccccc12)c1ccccc1 6.56 µM
O=C(CSc1nnc(-c2ccccn2)o1)Nc1cccc(Cl)c1 1.85 µM
CNc1nc(Nc2ccc(C)c(Cl)c2)nc(N)c1[N+](=O)[O-] 3.29 µM
Cc1ccccc1OCC1Cc2c(nc(N)c(C#N)c2N)O1 (configuration not stated) 14.7 µM
O=C(/C=C\c1ccc(-c2cccc([N+](=O)[O-])c2)o1)N1CCOCC1 9.27 µM
CC(C)(C)C(=O)Nc1nnc(CCc2ccccc2)s1 2.93 µM
COc1ccc(C(=O)N=c2sc3c(C)ccc(OC)c3n2C)cc1 0.185 µM
COc1ccc(NC(=O)c2ccc(Br)o2)cc1 4.14 µM
CC1CCC/C(=C\Nc2ccc(O)cc2)C1=O (configuration not stated) 10.4 µM
CC(Cc1cccs1)NC(=O)c1cccc(Cl)c1 (configuration not stated) 6.56 µM
CCOC(=O)c1c(N)sc(C(=O)OCCOC)c1C 18.5 µM
CCOC(=O)c1ccccc1N/C=C/C(=O)c1cccs1 9.27 µM
CCOC(=O)c1sc(=N)n(-c2ccc(OC)cc2)c1C 7.36 µM
Cc1ccc(CNc2ccc3c(c2)ncn3C)cc1 3.29 µM
O=C(Nc1ccccc1)c1ccc(-c2ccccc2)s1 1.85 µM
O=C(NC(=S)Nc1ccccc1C(=O)O)c1ccc(-c2ccc(Br)cc2)o1 11.7 µM
C#CCn1c(COc2ccccc2C)nc2ccccc21 5.85 µM
O=C(c1ccc(-c2ccc([N+](=O)[O-])cc2)o1)N1CCCCC1 1.85 µM
CCOc1ccc(N=Nc2c(N)[nH][nH]c2=O)cc1 2.93 µM
COc1ccc(C2=NN(C(C#N)c3ccc(OC)cc3)C(c3ccccc3)C2)cc1 (configuration not stated) 2.33 µM
Cc1ccc2cc(CCNC(=O)c3cccs3)c(=O)[nH]c2c1C 2.93 µM
O=C(c1ccc(F)cc1)c1ccc(N2CCCCC2)cc1 4.65 µM
O=C(c1ccco1)N1CCN(C(c2ccccn2)c2nnnn2C2CCCC2)CC1 (configuration not stated) 7.36 µM
COCCCN(C(C)=O)c1nc(-c2ccccc2)cs1 6.56 µM
CC1(C)CC(=O)c2cnc(N3CCc4ccccc43)nc2C1 1.85 µM
Cc1nn(-c2ccccc2)c(Cl)c1/C=N/NC(=O)c1ccc(NS(=O)(=O)c2cccs2)cc1 4.14 µM
O=C(O)CCc1ccc(S(=O)(=O)Nc2ccccc2C(=O)NCCc2ccccc2)cc1 6.56 µM
Cc1ccc2scc(N3CCCC(C)C3)c(=O)c2c1 (configuration not stated) 6.56 µM
COc1ccccc1NC(=O)c1csc2c1CCC(C)C2 (configuration not stated) 5.85 µM
CCC(CC)c1nnc(NC(=O)c2ccc3c(c2)OCO3)s1 7.36 µM
O=C(Nc1nc2ccc(F)cc2s1)c1ccccn1 0.104 µM
Cc1nc(C#N)c(N/N=C/c2cccc(Cl)c2)o1 7.36 µM
O=[N+]([O-])c1ccccc1CSc1nc2ccccc2o1 14.7 µM
Cc1ccc(/C=C2\SC(N3CCCC3)=NC2=O)cc1 16.5 µM
COCCC1CCCCN1C(=O)c1ccc2nc(Cc3ccccc3F)oc2c1 (configuration not stated) 4.14 µM
O=C(CSc1nnc(-c2ccccc2Cl)o1)N1CCOCC1 3.69 µM
CCCOc1cccc(C(=O)Nc2ccc(Br)cc2F)c1 1.85 µM
Cn1c(-c2cc3ccc(OC(=O)C(C)(C)C)cc3oc2=O)nc2ccccc21 3.69 µM
C/C(=N\O)c1ccc(N2C(=O)C3CC=C(Cl)CC3C2=O)cc1 (configuration not stated) 3.29 µM
Cc1cc(C(=O)Nc2sc3c(c2C#N)CCC(C)C3)cs1 (configuration not stated) 0.736 µM
COc1ccc(C(=O)Nc2nnc(SCC(=O)Nc3ccc(NC(C)=O)cc3)s2)c(OC)c1 0.0656 µM
O=C(O)C1CC=CCC1C(=O)NCCc1csc(-c2ccccc2)n1 (configuration not stated) 18.5 µM
O=C1c2ccccc2S(=O)(=O)N1CC1CC(c2ccc(Cl)cc2)=NO1 (configuration not stated) 2.93 µM
O=C1c2ccccc2S(=O)(=O)N1CC1CC(c2ccccc2Cl)=NO1 (configuration not stated) 4.14 µM
O=C(COC(=O)Cn1cnc2ccccc21)Nc1ccc2c(c1)C(=O)c1ccccc1C2=O 2.07 µM
COc1ccc(Nc2ncnc3c2c(C)c(C)n3CCO)cc1 0.736 µM
Cc1c(C)n(CCO)c2ncnc(Nc3ccc(F)cc3)c12 14.7 µM
COc1ccccc1Nc1ncnc2c1c(C)c(C)n2CCO 14.7 µM
O=[N+]([O-])c1ccccc1N/N=C/c1cccc(O)c1O 2.61 µM
O=[N+]([O-])c1ccc(N/N=C/c2cccc(O)c2O)cc1 6.56 µM
CCCOc1ccc(/C=N/Nc2ccccc2[N+](=O)[O-])c(O)c1 0.0656 µM
O=[N+]([O-])c1ccccc1N/N=C\c1ccccc1Cl 0.656 µM
COc1ccccc1/C=N\Nc1ccccc1[N+](=O)[O-] 1.04 µM
O=[N+]([O-])c1ccccc1NC(=S)N/N=C/c1ccc(O)c(O)c1 1.85 µM
O=C(CCS(=O)(=O)c1ccccc1)NC12CC3CC(CC(C3)C1)C2 2.07 µM
O=C(CCCc1ccccc1)NC12CC3CC(CC(C3)C1)C2 1.65 µM
Cc1ccc2nc(-c3ccc(N4C(=NC(=O)CCC(=O)O)SC5CS(=O)(=O)CC54)cc3)sc2c1 (configuration not stated) 3.29 µM
CCCC(=O)N=C1SC2CS(=O)(=O)CC2N1c1ccc(-c2nc3ccc(C)cc3s2)cc1 (configuration not stated) 2.93 µM
NNc1nc(-c2ccccc2Cl)nc2sc3c(c12)CCCC3 5.21 µM
Nc1nc(-c2cccnc2)nc2sc3c(c12)CCCC3 4.65 µM
NNc1nc(-c2ccccc2)nc2sc3c(c12)CCCC3 0.464 µM
CCOC(=O)C1CCCN(C(=O)c2ccc(NC(=O)c3nsc4ccccc34)cc2)C1 (configuration not stated) 3.69 µM
CC1CCN(C(=O)c2cccc(NC(=O)c3nsc4ccccc34)c2)CC1 7.36 µM
CC1CCN(C(=O)c2ccc(NC(=O)c3nsc4ccccc34)cc2)CC1 1.85 µM
COc1ccc(Nc2nc(C)c(-c3ccccc3)s2)cc1 6.56 µM
COc1ccc2nc(Nc3ccc4c(c3)OCO4)sc2c1 4.65 µM
COc1ccc2nc(Nc3nc4cc5c(cc4s3)OCCO5)sc2c1 13.1 µM
COC(=O)CCc1sc(Nc2ccccc2)nc1-c1ccc(OC)cc1 16.5 µM
COc1ccc(Nc2nc3ccc(OC)cc3s2)cc1 3.69 µM
O=c1c2c(nc3cc(-c4ccc(F)cc4)[nH]n13)CCC2 1.04 µM
COC(=O)C1C(=O)C=C(Nc2ccc(F)cc2)CC1c1ccc(OC)cc1 (configuration not stated) 10.4 µM
Cc1ccc2c(Cl)c(C(=O)NCCc3ccccc3)sc2c1 6.56 µM
Cc1cc(OCC(=O)N(C)C2CCCCC2)ccc1Cl 1.65 µM
Cc1cn(CCC(=O)Nc2ccccc2N2CCOCC2)c2ccccc12 9.27 µM
CCCS/C(N)=N/N=C/c1cc(C)ccc1O 1.47 µM
CC(C)Oc1ccc(CNC(=O)c2cc3ccccn3n2)cc1 6.56 µM
COc1cc(Cl)c(NC(=O)c2cc3ccccn3n2)c(OC)c1 6.56 µM
CCOc1ccc(CNC(=O)c2cc3ccccn3n2)cc1 7.36 µM
CN(C)c1ccc(-n2cc3c(=O)n(C)c(=O)n(C)c3c2)cc1 11.7 µM
COCc1cc(C)nc2sc(C(=O)Nc3ccc(OC)cc3)c(N)c12 16.5 µM
COCc1cc(C)nc2sc(C(=O)Nc3nccs3)c(N)c12 13.1 µM
COCc1cc(C)nc2sc(C(=O)Nc3cccc(OC)c3)c(N)c12 2.07 µM
Nc1c(-c2nc(-c3ccccc3Cl)no2)nnn1-c1ccccc1F 0.826 µM
CCc1ccccc1NC(=O)C(=O)c1cc(C)n(-c2ccccc2F)c1C 16.5 µM
